Reference: PubChem BioAssay AID1159580 (chemical genetic matrix, 2015)
Among all 5,500 compounds or so, about 2,000 (36%) were called active. Inconclusive results (about 18%) are left out. Some of the results follow. Unmarked numbers belong to inactive results. Rule as the data show it: active = normalized growth mostly below about 0.91 (no sharp cut-off); inconclusive = no clear call, values can overlap the other calls; inactive = mostly above about 0.92.

Assay: chemical genetic growth profiling, strain panel (AID 1159580);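 also: tested at 20 µM; growth read once vehicle control cultures reached saturation at 30 °C; 1 = growth at the plate median or of vehicle wells; lower values mean less growth of the strain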
Settings: S. cerevisiae deletion strains, growth OD
[1] = locus YGR078C, strain PAC10, active compounds read low
[2] = locus YJR075W, strain HOC1, active compounds read low
[3] = locus YNL153C, strain GIM3, active compounds read low
[4] = locus YNL322C, strain KRE1, active compounds read low
[5] = locus YDL101C, strain DUN1, active compounds read low
[6] = locus YHR030C, strain SLT2, active compounds read low

Work on Brc1ccc([C@H]2CN3CCSC3=N2)cc1 yielded a normalized growth (locus YAL040C, strain CLN3, active compounds read low) of 1.01, a normalized growth (locus YER002W, strain NOP16, active compounds read low) of 1.03 and a normalized growth [1] of 1.02. It also gave a normalized growth [2] of 0.983, a normalized growth [3] of 0.997 and a normalized growth (locus YNL175C, strain NOP13, active compounds read low) of 1.01. It also gave a normalized growth (locus YNL197C, strain WHI3, active compounds read low) of 1.01, a normalized growth (locus YNL224C, strain SQS1, active compounds read low) of 1.01 and a normalized growth [4] of 0.997. For the same molecule, the normalized growth (locus YOR083W, strain WHI5 (second series), active compounds read low) was 1.02.
For Brc1cccc(C=NCc2ccccc2)c1, the normalized growth (locus YAL013W, strain DEP1, active compounds read low) was 0.87 (active), the normalized growth (locus YBR229C, strain ROT2, active compounds read low) was 0.843 (active) and the normalized growth [5] was 0.888 (active). For the same molecule, the normalized growth (locus YDL134C, strain PPH21, active compounds read low) was 0.765 (active), the normalized growth (locus YDR150W, strain NUM1, active compounds read low) was 0.932 and the normalized growth (locus YEL061C, strain CIN8, active compounds read low) was 0.621 (active). The normalized growth [1] was 0.847 (active), the normalized growth [6] was 0.198 (active) and the normalized growth (locus YHR087W, strain rtc3, active compounds read low) was 0.788 (active). For the same molecule, the normalized growth (locus YJL187C, strain SWE1, active compounds read low) was 0.848 (active), the normalized growth (locus YJR043C, strain POL32, active compounds read low) was 0.954 and the normalized growth [2] was 0.719 (active). For the same molecule, the normalized growth (locus YLR039C, strain RIC1, active compounds read low) was 0.242 (active), the normalized growth (locus YLR058C, strain SHM2 (second series), active compounds read low) was 0.961 and the normalized growth (locus YLR085C, strain ARP6, active compounds read low) was 0.333 (active). The normalized growth (locus YLR262C, strain YPT6, active compounds read low) was 0.23 (active), the normalized growth (locus YML094W, strain GIM5, active compounds read low) was 0.656 (active) and the normalized growth (locus YMR219W, strain ESC1, active compounds read low) was 0.92 (active). For the same molecule, the normalized growth (locus YMR263W, strain SAP30, active compounds read low) was 0.883 (active), the normalized growth (locus YNL128W, strain TEP1, active compounds read low) was 0.829 (active) and the normalized growth [3] was 0.921 (active). The normalized growth (locus YNL298W, strain CLA4 (second series), active compounds read low) was 0.664 (active), the normalized growth [4] was 0.983 and the normalized growth (locus YNR030W, strain Alg12, active compounds read low) was 0.761 (active). For the same molecule, the normalized growth (locus YPL055C, strain LGE1, active compounds read low) was 0.825, the normalized growth (locus YPL241C, strain CIN2, active compounds read low) was 0.663 (active) and the normalized growth (locus YPR135W, strain CTF4, active compounds read low) was 0.366 (active).
Work on Clc1cc(Cl)cc(C=NCc2ccccc2)c1 yielded a normalized growth (locus YAR019C, strain CDC15, active compounds read low) of 0.958, a normalized growth (locus YBL105C, strain PKC1, active compounds read low) of 0.946 and a normalized growth (locus YBR135W, strain CKS1, active compounds read low) of 0.961. The normalized growth (locus YBR136W, strain MEC1, active compounds read low) was 0.957, the normalized growth (locus YBR160W, strain CDC28, active compounds read low) was 0.955 and the normalized growth (locus YDL017W, strain CDC7, active compounds read low) was 0.951. For the same molecule, the normalized growth (locus YDL028C, strain MPS1, active compounds read low) was 0.958, the normalized growth [5] was 0.964 and the normalized growth (locus YDL108W, strain KIN28, active compounds read low) was 0.964. For the same molecule, the normalized growth (locus YDL132W, strain cdc53, active compounds read low) was 0.959, the normalized growth (locus YDL214C, strain PRR2, active compounds read low) was 0.665 (active) and the normalized growth (locus YDR052C, strain DBF4, active compounds read low) was 0.957. The normalized growth (locus YDR054C, strain cdc34, active compounds read low) was 0.95, the normalized growth (locus YDR226W, strain ADK1, active compounds read low) was 0.957 and the normalized growth (locus YDR477W, strain SNF1, active compounds read low) was 0.621 (active). The normalized growth (locus YER123W, strain YCK3, active compounds read low) was 0.364 (active), the normalized growth (locus YER133W, strain GLC7, active compounds read low) was 0.625 (active) and the normalized growth (locus YFL009W, strain cdc4, active compounds read low) was 0.961. The normalized growth (locus YFL029C, strain CAK1, active compounds read low) was 0.961, the normalized growth (locus YFR003C, strain YPI1, active compounds read low) was 0.95 and the normalized growth (locus YFR019W, strain FAB1, active compounds read low) was 0.501 (active). For the same molecule, the normalized growth (locus YFR028C, strain CDC14, active compounds read low) was 0.967, the normalized growth (locus YGR040W, strain KSS1, active compounds read low) was 0.681 (active) and the normalized growth (locus YGR052W, strain FMP48, active compounds read low) was 0.627. For the same molecule, the normalized growth (locus YGR092W, strain DBF2, active compounds read low) was 0.222 (active), the normalized growth [6] was 0.322 (active) and the normalized growth (locus YHR079C, strain IRE1, active compounds read low) was 0.27 (active). It also gave a normalized growth (locus YHR082C, strain KSP1, active compounds read low) of 0.616, a normalized growth (locus YHR205W, strain SCH9, active compounds read low) of 0.621 and a normalized growth (locus YIL147C, strain SLN1, active compounds read low) of 0.947. The normalized growth (locus YJL095W, strain BCK1, active compounds read low) was 0.375 (active), the normalized growth (locus YJL128C, strain PBS2, active compounds read low) was 0.93 and the normalized growth (locus YJL157C, strain FAR1, active compounds read low) was 0.458 (active). The normalized growth (locus YJR016C, strain ILV3, active compounds read low) was 0.961, the normalized growth (locus YJR066W, strain TOR1 (second series), active compounds read low) was 0.585 (active) and the normalized growth (locus YJR066W, strain TOR1, active compounds read low) was 0.433 (active). The normalized growth (locus YKL048C, strain ELM1, active compounds read low) was 0.722 (active), the normalized growth (locus YKL067W, strain YNK1, active compounds read low) was 0.58 (active) and the normalized growth (locus YKL101W, strain HSL1, active compounds read low) was 0.692 (active). The normalized growth (locus YKL193C, strain SDS22, active compounds read low) was 0.956, the normalized growth (locus YKL203C, strain TOR2, active compounds read low) was 0.691 (active) and the normalized growth (locus YLR113W, strain HOG1, active compounds read low) was 0.375 (active). For the same molecule, the normalized growth (locus YLR133W, strain CKI1, active compounds read low) was 0.525 (active), the normalized growth (locus YLR403W, strain SFP1, active compounds read low) was 0.479 (active) and the normalized growth (locus YML070W, strain DAK1, active compounds read low) was 0.428 (active). The normalized growth (locus YMR001C, strain CDC5, active compounds read low) was 0.947, the normalized growth (locus YMR205C, strain PFK2 (second series), active compounds read low) was 0.652 (active) and the normalized growth (locus YMR277W, strain FCP1, active compounds read low) was 0.966. For the same molecule, the normalized growth (locus YNL006W, strain LST8, active compounds read low) was 0.95, the normalized growth (locus YNL020C, strain ARK1, active compounds read low) was 0.452 (active) and the normalized growth (locus YNL161W, strain CBK1, active compounds read low) was 0.95. The normalized growth (locus YNL183C, strain NPR1, active compounds read low) was 0.549 (active), the normalized growth (locus YNL207W, strain RIO2, active compounds read low) was 0.963 and the normalized growth (locus YNL222W, strain SSU72, active compounds read low) was 0.963. For the same molecule, the normalized growth (locus YNL307C, strain MCK1 (second series), active compounds read low) was 0.489 (active), the normalized growth (locus YOL078W, strain AVO1, active compounds read low) was 0.965 and the normalized growth (locus YOL136C, strain PFK27, active compounds read low) was 0.328 (active). For the same molecule, the normalized growth (locus YOR061W, strain CKA2, active compounds read low) was 0.441 (active), the normalized growth (locus YOR119C, strain RIO1, active compounds read low) was 0.744 and the normalized growth (locus YOR231W, strain MKK1, active compounds read low) was 0.364 (active). For the same molecule, the normalized growth (locus YOR329C, strain SCD5, active compounds read low) was 0.946, the normalized growth (locus YPL031C, strain PHO85, active compounds read low) was 0.589 (active) and the normalized growth (locus YPL153C, strain RAD53, active compounds read low) was 0.534 (active). The normalized growth (locus YPL204W, strain HRR25, active compounds read low) was 0.489 (active), the normalized growth (locus YPL209C, strain IPL1, active compounds read low) was 0.957 and the normalized growth (locus YPL256C, strain CLN2, active compounds read low) was 0.303 (active). The normalized growth (locus YPR025C, strain CCL1, active compounds read low) was 0.953, the normalized growth (locus YPR106W, strain ISR1, active compounds read low) was 0.959 and the normalized growth (locus YPR111W, strain DBF20, active compounds read low) was 0.957. For the same molecule, the normalized growth (strain NNK1, active compounds read low) was 0.959 and the normalized growth (strain TSCII, active compounds read low) was 0.954.
